Source: PubChem BioAssay (NCATS)
Results filed as inconclusive are left out. A call without a number means that no potency is given here. The source made the active and inactive calls. Calls follow the shape of the dose curve; as a rule, active = well fitted inhibition curve with a large enough effect; inconclusive = small, poorly fitted or top-dose-only effect; inactive = flat fitted curve, though single readings scatter.

What was measured:
Assay in all cases: qHTS profiling for inhibitors of Plasmodium falciparum proliferation (AID 504749); also: nearly all actives have a fitted effect of over 60% in size
Details in all cases: P. falciparum in erythrocytes, SYBR Green DNA, 72 h; series mostly up to 28.7 µM
CP250 = test system: CP250
How it was run: (§1)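 Three-day growth assay of blood-stage parasites in erythrocytes (0.3% parasitemia, 2.5% hematocrit) at 37 C, 5% CO2, quantified by SYBR Green DNA staining after overnight detergent lysis.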

CP252 = test system: CP252
How it was run: as §1

CP256 = test system: CP256
How it was run: as §1

CP260 = test system: CP260
How it was run: as §1

CP262 = test system: CP262
How it was run: as §1

CP265 = test system: CP265
How it was run: as §1

CP266 = test system: CP266
How it was run: as §1

CP268 = test system: CP268
How it was run: as §1

CP269 = test system: CP269
How it was run: as §1

CP247 = test system: CP247
How it was run: as §1
Potency is read from the fitted curve at half-maximal effect.

Structure (SMILES) | Potency (CP250) | Potency (CP252) | outcome (CP256) | Potency (CP260) | outcome (CP262) | Potency (CP265) | Potency (CP266) | Potency (CP268) | Potency (CP269) | outcome (CP247)
Cc1cc2nc3c(=O)[nH]c(=O)nc-3n(CC(O)C(O)C(O)CO)c2cc1C (stereo not given) | inactive | inactive | inactive | inactive | inactive | inactive | inactive | inactive | inactive | 
CS(=O)(=O)c1ccc(C2=C(c3ccccc3)C(=O)OC2)cc1 | inactive | inactive | inactive | inactive | inactive | inactive | inactive | inactive | inactive | inactive
O=C1C(CCC(O)c2ccc(F)cc2)C(c2ccc(O)cc2)N1c1ccc(F)cc1 (stereo not given) | inactive | inactive | inactive | inactive | inactive | inactive | inactive | inactive | inactive | inactive
N#CC(c1ccc(Cl)cc1)c1c(Cl)cc(-n2ncc(=O)[nH]c2=O)cc1Cl (stereo not given) | inactive | inactive | inactive | inactive | inactive | inactive | inactive | inactive | inactive | inactive
CN1CC(=O)N2C(Cc3c([nH]c4ccccc34)[C@H]2c2ccc3c(c2)OCO3)C1=O (stereo not given in full) | inactive | inactive | inactive |  | inactive | inactive | inactive | inactive | inactive | inactive
COc1c(C)c2c(c(O)c1CC=C(C)CCC(=O)OCCN1CCOCC1)C(=O)OC2 | 7.94 µM (active) | 8.91 µM (active) |  | 11.2 µM (active) |  | 7.94 µM (active) | 12 µM (active) | 12 µM (active) | 8.49 µM (active) | 
CN1CCN2c3ncccc3Cc3ccccc3C2C1 (stereo not given) | inactive | inactive | inactive | inactive | inactive | inactive | inactive | inactive | inactive | inactive
NS(=O)(=O)c1cc(Cl)c(Cl)c(S(N)(=O)=O)c1 | inactive | inactive | inactive | inactive | inactive | inactive | inactive | inactive | inactive | inactive
Fc1ccc(C(c2ccc(F)cc2)N2CCN(CC=Cc3ccccc3)CC2)cc1 |  |  |  |  | inactive |  |  |  |  | 
N#Cc1c(N(CC(=O)O)CC(=O)O)sc(C(=O)O)c1CC(=O)O | inactive | inactive | inactive | inactive | inactive | inactive | inactive | inactive | inactive | inactive
C=C1c2cccc(O)c2C(O)=C2C(=O)[C@@]3(O)C(O)=C(C(N)=O)C(=O)[C@@H](N(C)C)[C@@H]3[C@@H](O)[C@H]12 | inactive | inactive | inactive |  | inactive | inactive | inactive | inactive | inactive | inactive
O=C(O)c1nc(=O)[nH]c(=O)[nH]1 | inactive | inactive | inactive | inactive | inactive | inactive | inactive | inactive | inactive | inactive
CC(C)CN(C[C@@H](O)[C@H](Cc1ccccc1)NC(=O)O[C@H]1CO[C@H]2OCC[C@H]21)S(=O)(=O)c1ccc(N)cc1 | inactive | inactive | inactive | inactive | inactive | inactive | inactive | inactive | inactive | inactive
COc1ccnc(CS(=O)c2nc3ccc(OC(F)F)cc3[nH]2)c1OC (stereo not given) | inactive | inactive | inactive | inactive | inactive | inactive | inactive | inactive | inactive | inactive
COc1cc2c(cc1OC)CC(=O)N(CCCN(C)C[C@H]1Cc3cc(OC)c(OC)cc31)CC2 | inactive | inactive | inactive | inactive | inactive | inactive | inactive | inactive | inactive | inactive
